The values that follow come from PubChem BioAssay (EPA / NIEHS).

Records with an inconclusive call do not appear. Active and inactive are the calls of the source. How the source made its calls: active means hit-call score of the fitted dose curve at least 0.9, where 1 is the maximum; inconclusive means response in the unintended direction; inactive means score below 0.9.

This experiment is described as follows: CCTE_Simmons_MITO_viability: CellTiter-Glo Viability Assessment for CCTE's HepG2 Seahorse XF Respirometric Screening Assay [post-hoc], Simmons Lab (AID 2284007).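 On AC50: cells exposed to chemical for 90 min before the ATP read; actives lower ATP signal relative to DMSO baseline meaning reduced viability.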 As for the experimental part:
CCTE_Simmons_MITO is cell-based, respirometric assay using HepG2 cells and a Seahorse XF Analyzer to measure oxygen consumption rates over four temporal phases spanning a total of 72 minutes: pre-injection (pre-treatment), basal (following test compound injection), maximal (following FCCP uncoupler injection), and inhibited (following rotenone/antimycin A injection)CCTE_Simmons_MITO_viability is one of 4 assay components measured from the CCTE_Simmons_MITO assay. It is designed to make measurements of ATP content, a form of viability reporter, as detected with bioluminescence signals by Luciferase-coupled ATP quantitation technology. Data from the assay component CCTE_Simmons_MITO_viability was analyzed at the endpoint, CCTE_Simmons_MITO_viability, in the positive analysis fitting direction relative to DMSO as the negative control and baseline of activity. Using a type of viability reporter, measures of ATP content for loss-of-signal activity can be used to understand the viability. To generalize the intended target to other relatable targets, this assay endpoint is annotated to the cell cycle intended target family, where the subfamily is cytotoxicity.
Test chemicals were administered as a titrated series of 7 concentrations from 125 nM up to 100 uM [final] for 90 minutes prior to single endpoint detection. Three biological replicates of technical singles were run for every chemical concentration tested. Dimethylsulfoxide [DMSO] was used as the vehicle control. Dichlone [DCNQ] was used as the positive control and was administered as a titrated series of 8 concentrations from 10 nM up to 100 uM [final].
For `CCCCC(O)(Cn1cncn1)c1ccc(Cl)cc1Cl` (centres undefined), the AC50 (usually the midpoint of the concentration-response curve, whichever way the signal moves) was 10.1 µM (active).

Regarding `Cn1c(-c2ccccc2)cc(-c2ccccc2)[n+]1C`, the molecule was classed as inactive.

Take `Cc1c(COC(=O)[C@@H]2[C@H](/C=C(\Cl)C(F)(F)F)C2(C)C)cccc1-c1ccccc1`: the molecule was classed as inactive.

`COCC(C)N(C(=O)CCl)c1c(C)csc1C` (centres undefined): the result was inactive.

Take `CC(C)(C)C(=O)C(Oc1ccc(Cl)cc1)n1cncn1` (centres undefined): the call was inactive.

On to `CC1(C)C(C=C(Cl)Cl)C1C(=O)OC(C#N)c1cccc(Oc2ccccc2)c1` (centres undefined), for which the molecule was called inactive.

As for `CO/N=C(/C1=NOCCO1)c1ccccc1Oc1ncnc(Oc2ccccc2Cl)c1F`, the molecule was called inactive.

`CCNP(=S)(OC)O/C(C)=C/C(=O)OC(C)C` (centres undefined): the molecule was called inactive.

As to `O=C1C2CC=CCC2C(=O)N1SC(Cl)(Cl)Cl` (centres undefined), the molecule was called inactive.

In the case of `CCN(CC)c1nc(C)cc(OP(=S)(OC)OC)n1`, the molecule was called inactive.

For `N#Cc1c[nH]cc1-c1cccc2c1OC(F)(F)O2`, the molecule was called inactive.

For `CCN(CC)C(=O)C(C)Oc1cccc2ccccc12` (centres undefined), the AC50 was 50 µM (active).

In the case of `CCOP(=S)(OCC)Oc1nc(Cl)n(C(C)C)n1`, the molecule was classed as inactive.

`CCOP(=O)(OCC)Oc1nc(Cl)c(Cl)cc1Cl`: the AC50 was 10.7 µM (active).
